Inconclusive results are not listed. Active and inactive are the calls of the source. Calls follow the shape of the dose curve; as a rule, active = well fitted cell-killing curve with a large enough effect; inconclusive = small, poorly fitted or top-dose-only effect, or effect the other way; inactive = no such curve, though single readings can be large or run the other way.
Potency is read from the fitted curve at half-maximal effect.

The assay can be described thus: Quantitative High-Throughput drug screen in 47 multiple myeloma cell lines against the NCATS MIPE library collection: U266_ATCC cell viability assay (AID 1919864). Also: nearly all actives have a fitted effect of over 35% in size. The note with it: U266 myeloma viability, CellTiter-Glo ATP luminescence, 48 h; series mostly up to 45.8 µM. An excerpt:
PI: Beverly A. Mock Ph.D.
Laboratory of Cancer Biology and Genetics,
Center for Cancer Research, National Cancer Institute,
National Institute of Health, Bethesda, Maryland
Drug resistance and disease progression are common in multiple myeloma (MM) patients, underscoring the need for new therapeutic combinations. […] We hypothesized that effective combinations would reduce MYC expression and enhance p16 activity. […] These preclinical data identify potentially useful drug combinations for evaluation in drug-resistant MM and reveal potential mechanisms of combined drug sensitivity.
Described herein is the primary MIPE qHTS used to cherrypick compounds. Validated compounds were then further tested for potential synergistic activiy.
[1] Peat TJ, Gaikwad SM, Dubois W, Gyabaah-Kessie N, Zhang S, Gorjifard S, Phyo Z, Andres M, Hughitt VK, Simpson RM, Miller MA, Girvin AT, Taylor A, Williams D, D'Antonio N, Zhang Y, Rajagopalan A, Flietner E, Wilson K, Zhang X, Shinn P, Klumpp-Thomas C, McKnight C, Itkin Z, Chen L, Kazandijian D, Zhang J, Michalowski AM, Simmons JK, Keats J, Thomas CJ, Mock BA. Drug combinations identified by high-throughput screening promote cell cycle transition and upregulate Smad pathways in myeloma. Cancer Lett. 2023 Aug 1;568:216284. doi: 10.1016/j.canlet.2023.216284. Epub 2023 Jun 24. PMID: 37356470; PMCID: PMC10408729.
SEQUENCE No. (e.g., 1, 2, 3, etc.); […] (e.g., Cells, Incubation, Reagent, etc.); VALUE and DESCRIPTION.
1; Cells; 5 uL; white, solid bottom 1536-well Greiner assay plate.
2; Compounds; 23 nL; Kalypsis pin tool (Wako USA) equipped with a 1536-well pin head to transfer to the assay plates.
3; Incubation; 48 hours; 37C incubation.
4; Reagent;5uL; CellTiter Glo (Promega).
5; Detector; 425V; Luminescence; Viewlux PerkinElmer.
NOTES (numbers refer to Sequence numbers above)
1. The cell-based screening methods employed in this study were like those previously published. Briefly, the corresponding myeloma cell lines were screened in 1,536-well plates with 500 cells, 5-uL per well for inhibition of cell viability (assessed by measuring ATP levels with CellTiterGlo).
2. NCATS MIPE 4.0 library of approved and investigational drugs were added using the Kalypsis pin tool. Wells treated with DMSO only for 100% viability and media only for 0% viability were used as controls.
3. The assay plates were covered and incubated for 48 hours in a 37C, 5% CO2 incubator with controlled humidity.
4. After 48 hours, CellTilter-GloTM luminescent substrate mix (Promega) reagent was added to the assay plate and plates we incubated for 5 min at room temperature.
5. Signal was measured as median relative luminescence units on a ViewLux (PerkinElmer) multiplate reader.
[1] Heske CM, Davis MI, Baumgart JT, Wilson K, Gormally MV, Chen L, Zhang X, Ceribelli M, Duveau DY, Guha R, Ferrer M, Arnaldez FI, Ji J, Tran HL, Zhang Y, Mendoza A, Helman LJ, Thomas CJ. Matrix Screen Identifies Synergistic Combination of PARP Inhibitors and Nicotinamide Phosphoribosyltransferase (NAMPT) Inhibitors in Ewing Sarcoma. Clin Cancer Res. 2017 Dec 1;23(23):7301-7311. doi: 10.1158/1078-0432.CCR-17-1121. Epub 2017 Sep 12. PMID: 28899971; PMCID: PMC6636827.
A general note: ATP-based viability assays read luminescence as a measure of living cells.
Take `O=C(O)C=Cc1ccc(O)c(O)c1`: the Potency is 14.8 µM (active). As for `c1ccc2c(Cc3c[nH]c4ccccc34)c[nH]c2c1`, the Potency was 2.96 µM (active). As for `Nc1nc(F)nc2c1ncn2[C@@H]1O[C@H](COP(=O)(O)O)[C@@H](O)[C@H]1O`, the Potency was 0.526 µM (active).

For the compound `C[N+](C)(C)CC(=O)O`, the Potency entry is “inactive”. With `CCC(=O)NC[C@H](Cc1ccc(OCCc2nc(-c3ccccc3)oc2C)cc1)NC(C)=CC(=O)c1ccc(C(F)(F)F)cc1`, the Potency entry was “inactive”. For the compound `Cc1cc(OCCCc2c(C(=O)O)n(Cc3cccnc3)c3c(-c4c(COc5ccc(N6CCN([S+](C)(=O)[O-])CC6)cc5)nn(C)c4C)cccc23)cc(C)c1Cl`, the Potency is 3.32 µM (active). For `OC[C@H]1O[C@@H](Oc2cc(O)cc(C=Cc3ccc(O)cc3)c2)[C@H](O)[C@@H](O)[C@H]1O` the value was “inactive”. In the case of `CC(C(=O)O)c1ccc(-c2ccccc2)c(F)c1` (stereo not given), the Potency was 20.9 µM (active). With `COc1cc(Nc2ncc(F)c(Nc3ccc4c(n3)NC(=O)C(C)(C)O4)n2)cc(OC)c1OC` the entry was “inactive”. Consider `N[C@@]1(C(=O)O)CS(=O)(=O)[C@H]2[C@H](C(=O)O)[C@H]21`, for which the Potency was 4.18 µM (active). With `Nc1ncnc2c1ncn2[C@@H]1O[C@H](CO)C[C@@H]1O` the figure was 26.4 µM (active); with `COc1cc2ncnc(Nc3ccc(F)c(Cl)c3)c2cc1OCCCN1CCOCC1`, 30.3 µM (active).

With `NC(=O)[C@@H](CCC(F)(F)F)N(Cc1ccc(-c2ncon2)cc1F)S(=O)(=O)c1ccc(Cl)cc1`, the Potency was 10.5 µM (active).

With `CS(=O)(=O)N(Cc1ccco1)CC(O)Cn1c2ccccc2c2ccccc21` (stereo not given), the Potency is 18.7 µM (active).

For `CC(C)(C)NC(=O)Nc1cccc(Nc2ncc(F)c(NC(C)(C)CO)n2)c1`, the Potency result was “inactive”. For `Oc1ccc(C2=Cc3ccc(O)cc3OC2)cc1` the value was 5.9 µM (active). With `O=C(CCCCCCC(=O)Nc1ccccc1)NO` the figure was 5.9 µM (active).

For `O=C1C(Cl)=C(NCCN2CCOCC2)C(=O)c2ncccc21`, the Potency is 5.9 µM (active). For `O=C(NC1CCOCC1)c1ccc(-c2cc(-c3cn[nH]c3-c3ccccn3)ccn2)cc1` the value was “inactive”. With `Clc1ccc(CCC(Cn2ccnc2)Sc2c(Cl)cccc2Cl)cc1` (stereo not given) the entry was “inactive”; with `CCC(=O)O[C@]1(C(=O)CO)CC[C@H]2[C@@H]3CCC4=CC(=O)CC[C@]4(C)[C@@H]3CC[C@@]21C`, “inactive”; with `O=C(OCC#CCSc1nnc(-c2cccc3ccccc23)o1)c1cc2ccccc2s1`, “inactive”.

With `O=c1cc(-c2ccc(O)cc2)oc2cc(O)cc(O)c12`, the Potency was 20.9 µM (active).

For the compound `O=C(CCN1CCN(C(=O)OCc2cc(Cl)cc(Cl)c2)CC1)c1ccc2[nH]c(=O)oc2c1`, the Potency result was “inactive”. On to `Cc1nnc(C(C)C)n1C1C[C@H]2CC[C@@H](C1)N2CC[C@H](NC(=O)C1CCC(F)(F)CC1)c1ccccc1` (stereo not given in full), for which the Potency was 11.8 µM (active). Turning to `Cc1ccccc1C(C(=O)NC1CCCCC1)N(C(=O)Cn1ccnc1C)c1cccc(F)c1` (stereo not given), the Potency is 5.26 µM (active).

Turning to `CCCCCN(C)CCC(O)(P(=O)(O)O)P(=O)(O)O`, the Potency result is “inactive”. With `CC(C)(C)OC(=O)N[C@H]1CCCCCC=C[C@@H]2C[C@@]2(C(=O)NS(=O)(=O)C2CC2)NC(=O)[C@@H]2C[C@@H](OC(=O)N3Cc4cccc(F)c4C3)CN2C1=O` the entry was “inactive”; with `COc1ccc(-c2cc(=O)c3c(O)cc(O)cc3o2)cc1O`, 8.33 µM (active). As for `CCCCCNC(=O)N1CCC(CN(Cc2ccc(Cl)cc2)Cc2ccc([N+](=O)[O-])s2)C1` (stereo not given), the Potency is 16.6 µM (active). `NC[C@@H]1O[C@@H](O[C@H]2[C@@H](O)[C@H](O[C@@H]3[C@@H](O)[C@@H](N)C[C@H](N)[C@H]3O[C@H]3O[C@H](CN)[C@@H](O)[C@@H](O)[C@H]3N)O[C@H]2CO)[C@H](N)[C@@H](O)[C@@H]1O`: the Potency result is “inactive”. With `O=C(O)c1ccc(-c2c[nH]c3ncc(-c4ccccc4)cc23)cc1C1CCCC1` the entry was “inactive”. `Oc1ccc(C2CCN(c3ccnc4ccccc34)CC2)cc1O`: the Potency was 3.32 µM (active).

Consider `O=C(NCc1ccncc1)C12C[C@H]3C[C@@H](C1)CC(c1ccc(Cl)cc1)(C3)C2`, for which the Potency is 16.6 µM (active).

Take `N[C@H](CSC(c1ccccc1)(c1ccccc1)c1ccccc1)C(=O)O`: the Potency result was “inactive”. On to `C[C@]12CCC3c4ccc(O)cc4CCC3C1CCC2=O` (stereo not given in full), for which the Potency result is “inactive”. With `O=c1c(-c2ccc(O)cc2)coc2cc(O)ccc12` the entry was “inactive”; with `Clc1cc(Cl)cc(CNc2ncncc2-c2ccc3c(c2)OCO3)c1`, “inactive”. For `CC(=O)Oc1cc2c(s1)CCN(C(C(=O)C1CC1)c1ccccc1F)C2` (stereo not given) the value was 8.33 µM (active); for `Cc1c[nH]c(C=C2C(=O)Nc3ccccc32)c1CCC(=O)O`, “inactive”.

Values taken from PubChem BioAssay (NCATS).
